Laboratory results: PubChem BioAssay AID1233 (SRMLSC, 2008)
Potency and affinity values are given separately. The source made the active and inactive calls.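 The calls were made as follows: active = a dose-response curve fit returns a half-maximal inhibitory concentration, extrapolated values included; inactive = the fit returns no such concentration.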

What follows are compounds tested against HMG-CoA reductase [Enterococcus faecalis] (UniProt Q9FD70) (assay: inhibitors of E. faecalis class II HMGR, confirmation, biochemical, Enterococcus faecalis (AID 1233)). Settings: purified E. faecalis HMGR, NADPH absorbance 340 nm kinetics; series mostly up to 100 µM.

outcome, inactive:
Cn1nnnc1SCC(=O)c1ccc(Br)s1
O=S1(=O)CC=C(CSC(=S)NC2CCS(=O)(=O)C2)C1 (stereo not drawn)
CCS(=O)(=O)CCn1c([N+](=O)[O-])cnc1C
Cc1c(CN2CCc3c([nH]c4ccccc34)C2C2CCCCC2)cnn1C (stereo not drawn)
CCOC(=O)c1ccc(Nc2nc(C(=O)OCC)nc3ccccc23)cc1
Cc1ccc(S(=O)(=O)ON2C(=O)c3ccccc3C2=O)c(C)c1
COc1ccc(N2CC(C(=O)NCCc3ccc(OC)c(OC)c3)CC2=O)cc1 (stereo not drawn)
COc1ccc(-c2nn(-c3ccccc3)cc2/C=N/Nc2cccc(C(=O)O)c2)cc1
O=C(O)C(Cc1ccccc1)N1C(=O)C2CCCCC2C1=O (stereo not drawn)
CN(C)CCCN(Cc1ccccc1)C(=S)Nc1ccc(SC(F)F)cc1
CCN1CCN(CCC(=O)Nc2ccc3c(c2)OCO3)CC1
CC(C)(C)OC(=O)N1CCC[C@H]1c1nnc(SCc2ccccc2F)o1
Cc1cccc(C(=O)Nc2cc(=O)n(C)c(=O)n2C)c1
O=C(N/N=C/C(Cl)=C/c1ccccc1)c1cnccn1
Cc1ccccc1-c1oc(C)c(C)[n+]1[O-]
Cc1cccc(-n2nc(C)cc2N)c1
Cc1ccc(C(=O)CC2(O)C(=O)N(C)c3ccccc32)s1 (stereo not drawn)
COc1ccc(Nc2nc3c(C)cccn3c(=O)c2C=NCc2ccccc2)cc1
COc1ccc(N=C2C(=O)Nc3ccccc32)cc1
CC(=O)Nc1cccc(NC(=O)CSc2ccc(-c3cccnc3)nn2)c1
Cc1cc(Nc2cccc([N+](=O)[O-])c2)c2ccccc2n1
Cn1c(OCc2cccnc2)nc2c1c(=O)n(Cc1ccc(Br)cc1)c(=O)n2C
Cc1ccc2nc(-c3sc4nc(C)ccc4c3N)[nH]c2c1
CC(C)(C)c1ccc(C(=O)Nc2ccc(NC(=O)c3ccco3)cc2)cc1
O=C(N/N=C/c1ccc2c(c1)OCO2)c1ccc(NS(=O)(=O)c2cccs2)cc1
CCCC(=O)NC(=S)Nc1ccc(Cl)cn1
COc1ccc(Cc2noc(-c3ccccc3)n2)cc1OC
CCN(CC)c1ccc(/C=N/NS(=O)(=O)c2cccc([N+](=O)[O-])c2)cc1
CCc1c(C)sc(NC(=O)C2CC2c2ccccc2)c1C(N)=O (stereo not drawn)
CCCCOc1ccccc1NC(=O)CC1SC(=NCC)N(CC)C1=O (stereo not drawn)
CCOC(=O)Cc1nn(Cc2ccccc2)c(=O)c2ccccc12
CN(CC(=O)NCCc1ccccc1)S(=O)(=O)c1ccccc1
O=C(CNC(=O)c1ccccc1)N/N=C/c1cccs1
N#CCCCn1c(=O)oc2ccccc21
Cc1cccc(S(=O)(=O)Nc2ccc(-c3cn4ccccc4n3)cc2)c1
Cc1cc(C(=O)N[C@H](c2ccccc2)[C@@]2(C)C[C@@H]2[C@@H](C)C(=O)Nc2ccc3ccccc3c2)no1
CCCCCCNC(=O)C(=O)NCCc1ccc(Cl)cc1
NC1=NC(=O)S/C1=C\c1ccc(F)cc1
